# The whole screen tested about 69,000 compounds, of which about 8,600 (12%) showed an effect of 50% or more. Only a selection was taken, and strong results are over-represented in it overall.
# Tested on: Plasmodium berghei
# Assay: Screen against P. berghei liver stage (PbLuc), transformed with Luciferase, at 10uM
# Assay type: functional, HepG2
# Settings: tested at 10 uM
row,Compound,INHIBITION
1,O=C(CC1CNCCO1)N1CCC(c2cc(N3CCCC3)ncn2)CC1 (configuration not stated),-23.2%
2,Nc1cc(-c2c[nH]nc2C2CCCCN2C(=O)C2CCCC2)ccn1 (configuration not stated),59.9%
3,CC(C)Cc1cc(C(=O)NC(C)C)[nH]n1,50.8%
4,CN1CCOC(C(=O)Nc2nc(-c3ccc4c(c3)CCC4)n[nH]2)C1 (configuration not stated),32.4%
5,CN(C(=O)c1ccco1)c1nc2c(s1)CCCC2,-68.6%
6,O=C1COc2cc(C(=O)N3CCCC(n4cccn4)C3)ccc2N1 (configuration not stated),-24.2%
7,CCn1ccnc1CN1CCN(C(C)C(=O)NCc2ccco2)CC1 (configuration not stated),18.6%
8,CC(C(=O)N1CCN(c2ncccn2)CC1)n1cncn1 (configuration not stated),10%
9,O=C(NCC1CC1)C1CCC2(CCN(C(=O)c3cccs3)CC2)O1 (configuration not stated),-14.7%
10,CC(C)(C)n1ncc(NCC(O)c2ccc(F)c(F)c2)c(Cl)c1=O (configuration not stated),84.5%
11,Cc1cc(C2CCCN(C(=O)c3ccc(OCC4CC4)nc3)C2)n[nH]1 (configuration not stated),20.4%
12,O=C(c1cc[nH]n1)N1CCc2cc(Br)sc2C1,24.2%
13,Cn1c(=O)[nH]c(=O)n2c(CC(=O)Nc3c(Cl)cccc3Cl)cnc12,9.32%
14,COCCN1CCC(CN(CC2CCCO2)C(=O)CCNC(C)=O)CC1 (configuration not stated),-14.9%
15,Cc1cnc(C(=O)N2C[C@@H]3CC[C@H]2CN(c2cnccn2)C3)cn1,-55.1%
16,O=C1CCCCCN1CCc1nc(-c2cccnn2)no1,9.04%
17,COCC1CN(C(=O)Cc2ccsc2)Cc2c1cnn2C (configuration not stated),46.2%
18,CCCc1nc(NCCCn2cccn2)c2c(n1)c(C)nn2CC,27.5%
19,CNS(=O)(=O)c1ccc(CNC(=O)N(C)CC(O)COC)cc1 (configuration not stated),36.3%
20,CCN(CCn1cccn1)Cc1nc(-c2ccoc2)oc1C,-31.9%
21,O=C(Nc1ccccc1)C1CN(CC2CCOCC2)CC12CCOCC2 (configuration not stated),-42.9%
22,Cc1cnc(N2C[C@@H]3CCN(CC(=O)N(C)C)C(=O)[C@H]3C2)nc1,-61.9%
23,O=c1ccc2c(n1CC1CC1)CCC(NCc1cccs1)C2 (configuration not stated),92.8%

row,Compound,INHIBITION
1,OC(c1ccccn1)C1CCN(Cc2cc3n(n2)CCCNC3)CC1 (configuration not stated),51.2%
2,CC(=O)c1ccc(NC(=O)NCc2cccc(N(C)C)n2)cc1C,62.1%
3,CCS(=O)(=O)NCC(=O)Nc1cc(CC(C)(C)C)n[nH]1,-10.7%
4,CN(C)C(=O)C1CCC2(CCN(C(=O)Nc3cccc(F)c3)CC2)O1 (configuration not stated),18.6%
5,Cc1ccc(C(=O)N(C)CCCc2cnn(C)c2)cc1N1CCNC1=O,58.8%
6,CCc1nc(C)c(C(=O)NCCN2CCN(C(C)=O)CC2)s1,22.3%
7,O=C(Nc1nccs1)NC1CCN(CC2CCCC2)CC1,21.45%
8,O=c1cc(Cn2cncn2)nc2n1CCCN(Cc1ccc(F)cc1)C2,22.5%
9,CCCc1nc2c(c(C)c(C)n2CCN(C)C)c(N)c1CC,43.8%
10,CCc1cnc2c(c1NCc1cccc(OC)c1)c(=O)n(C)c(=O)n2C,55.3%
11,Cc1cccc(CN2Cc3[nH]nc(COCC4CC4)c3C2)n1,48.2%
12,CC(=O)c1cccc(NC(=O)Cn2cc(I)cn2)c1,-1.58%
13,CC(=O)N1CCC2(CCN(C(=O)c3ccc(F)c(C(F)(F)F)c3)CC2)C1,6.6%
14,CN1CC(C(=O)NC2(c3cccc(F)c3)CCOCC2)CC1=O (configuration not stated),-36%
15,Cc1cccc(CC(=O)N2CCCC(c3n[nH]c4nccnc34)C2)c1 (configuration not stated),50.8%
16,CC(C)c1nc(C2CCCN(C(=O)c3nccn4ccnc34)C2)no1 (configuration not stated),9.64%
17,COc1ccc(S(=O)(=O)N[C@H]2CN(C(C)=O)C[C@@H]2C2CC2)cc1C,9.63%
18,COCCCC(=O)NC1(c2cccc(Br)c2)CC1,32.5%
19,COCCCNC(=O)CN1CCC(c2ccccc2)C1 (configuration not stated),-4.99%
20,CSc1cccc(CN2CCC(CCC(=O)NC3CC3)CC2)c1,35.4%
21,Cc1cccc2nc(CNC(=O)N3CCC(OCC4CC4)CC3)cn12,51.2%
22,COc1ncc(NCc2ccc(F)cc2)cc1C(N)=O,-5.1%
23,Cc1ccccc1OC1CCN(CC(=O)Nc2cn(C)nc2C)CC1,17.3%

row,Compound,INHIBITION
1,COc1ccc(CN2CCCC3(CCN(c4ccsc4)C3=O)C2)cc1 (configuration not stated),72.8%
2,COCCN1CC2(CCN(C(=O)c3ccno3)CC2)c2ccccc21,-14.7%
3,CCN(c1ccc(C(=O)N2CCCCC2)cc1)S(=O)(=O)CC,40.3%
4,CC1(C)COCCN1C(=O)Cc1cc(Cl)c2c(c1)OCCO2,-117%
5,O=C(NCc1cnn2ccccc12)NC1CCCC1,-16.4%
6,Cc1ccc(N2CCCC(NCc3ccc(Cl)o3)C2)nn1 (configuration not stated),-12.1%
7,Cc1cnc(CN(C)C2CCN(Cc3nc4ccccc4o3)C2)o1 (configuration not stated),13.3%
8,CCn1ncc2[nH]c(-c3ccc(OC)c(COC)c3)nc21,-45.8%
9,O=C1CCC(=O)N1c1nn(Cc2cccc(F)c2)cc1Cl,14.5%
10,CN(C)CCn1c(=O)oc2ccc(NC(=O)c3cc(Cl)c[nH]3)cc21,-31.6%
11,CN(C)c1nc2c(c(N(C)C)n1)CCN(C(=O)CN1C[C@H]3CC[C@@H]1C3)C2,11.7%
12,CCC1=N[C@@]2(CC[C@@H]3CN(CC)C[C@@H]32)C(=O)N1C,23.1%
13,Cc1cc(I)c2c(c1)C(=O)C(CN1CCCC1)(CN1CCCC1)CO2,-55.3%
14,COC(=O)c1ccc(S(=O)(=O)NCC(O)c2sccc2C)cc1 (configuration not stated),-11.8%
15,CCN(CC)C(CNC(=O)c1ccnc(N(C)C)c1)c1ccsc1 (configuration not stated),13.3%
16,O=C(c1cc(=O)n(-c2ccccc2)[nH]1)N1CCOC(C(F)(F)F)C1 (configuration not stated),63.6%
17,Cc1cnn(CC2CCCN2CC(=O)Nc2cc(C)nn2C)c1 (configuration not stated),38.6%
18,CC1=C(c2ccc(F)cc2)S(=O)(=O)N=C1N1CCc2ccccc21,0.29%
19,O=C(C1CCCCC1)N1CCCC([C@@H]2C[C@H](C(F)F)n3ncnc3N2)C1 (some centres not stated),25.26%
20,CC[S+]([O-])CCc1nc(CC(C)C)nn1-c1ccc2c(c1)OCCO2 (configuration not stated),30.3%
21,Cc1cc(C)c(CNC(=O)NCC2Cc3ccccc3O2)c(=O)[nH]1 (configuration not stated),73.1%

# — ChEMBL document CHEMBL4513216, “Probing the Open Global Health Chemical Diversity Library for Multistage-Active Starting Points for Next-Generation Antimalarials” (ACS Infect Dis, 2020)
